From PubChem BioAssay AID1259313 (Sanford-Burnham Center for Chemical Genomics, 2017)
About 8,500 (2.5%) of roughly 340,000 compounds were called active.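 Rule for the calls: active = melting temperature shift of at least 10% of the positive control shift, at one fixed dose; inactive = the rest.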 For the sample, actives were picked, then their nearest neighbours and some compounds at random.

These molecules were tested on Glutamate receptor ionotropic, NMDA 3A (GRIN3A) ligand-binding domain (assay: binders of NR3A ligand-binding domain, primary screen, biophysical, differential scanning fluorimetry, uHTS (AID 1259313)). Details: NR3A LBD differential scanning fluorimetry, at 25 µM, active compounds read high, 0% = protein alone, 100% = glycine-bound protein.

Tm shift relative to glycine control, inactive:
O=C(CCC(=O)c1cccs1)Nc1nc2ccccc2s1 -1.65%, Oc1ccc(Br)cc1/C=N/Nc1ccccn1 -22%, COC(=O)Cc1ccc(NC(=S)NCc2ccc(Cl)cc2)cc1 -5.66%, O=c1c2ccccc2ncn1/N=C/c1ccccc1 -2.01%, COc1ccc(Cl)cc1C=CC=Nc1ccc(S(N)(=O)=O)cc1 -9.77%, C/C(=N\NS(=O)(=O)c1ccc(Cl)cc1)c1ccc(NC(=O)c2ccco2)cc1 -5.45%, O=C1COc2ccc(NC(=O)N3CCN(c4ccc(F)cc4)CC3)cc2N1 -1.31%, Cc1ccc(-c2nnc(C)c(N3CC(C)OC(C)C3)n2)cc1 (centres undefined) -2.74%, COc1cc(NC(=O)CSC(=S)N2CCCC2)c(OC)cc1Cl -1.06%, O=c1c(-c2ccc3c(c2)OCCO3)c(C(F)(F)F)oc2cc(O)cc(O)c12 6.01%, COc1cccc(NC(=O)COC(=O)/C=C/c2ccco2)c1 -0.92%, CN(CC(=O)Nc1ccccc1F)CC(=O)Nc1ccccc1Br -1.08%, C#CCO[C@@H]1C[C@H](n2cnc3c(=O)[nH]c(NC(=O)C(C)C)nc32)O[C@@H]1CO 0%, CC1=CC=CC2=N/C(=N\S(=O)(=O)c3ccc(F)cc3F)c3ccccc3CN12 -0.65%, CCOc1ccccc1Nc1nnc(SCC(=O)NCC2CCCO2)s1 (centres undefined) 5.39%, CCOC(=O)CN(C(=O)COc1nc(C)cc(C)c1C#N)c1ccc(Cl)cc1 0.21%, O=C(c1ccc[nH]c1=S)N1CCN(S(=O)(=O)c2ccc(Br)cc2Cl)CC1 -0.43%, Cc1cc(C)c(C)c(S(=O)(=O)N2CCN(C(=O)c3ccc4c(=O)n5c(nc4c3)CCC5)CC2)c1C -1.83%, Fc1ccc(/C=N/n2c(COc3ccccc3)n[nH]c2=S)cc1 -0.74%, CN(c1ccc(C(=O)N2CCc3ccccc3C2)cc1)S(C)(=O)=O -0.88%, Cc1nc(NNC(=O)c2ccccc2)cc(-c2ccccc2)n1 -0.16%, O=C(Cc1cccs1)Nc1ccc([N+](=O)[O-])cc1 0.1%, CCCOC(=O)c1ccc(N2C(=O)c3ccccc3C2=O)cc1 -1.6%, O=C(C(=O)N1CCc2ccccc2C1)c1c[nH]c2ccccc12 1.51%, O=C(O)C#Cc1cccc2ccccc12 -2.09%, Oc1ccc(-c2nnc(Nc3ccccc3)c3ccccc23)cc1 -0.38%, O=C(NC(Cc1c[nH]c2ccccc12)C(=O)O)/C(=C/c1ccco1)NC(=O)c1ccccc1 (centres undefined) 5.13%, O=C(N/N=C/c1cccc(OCc2ccccc2)c1)c1ccc(Br)o1 -4.34%, O=C(NC(Nc1nc2ccc([N+](=O)[O-])cc2s1)(C(F)(F)F)C(F)(F)F)c1ccccc1 6.26%, Cc1ccc(CNC(=O)CCNS(=O)(=O)c2ccc(Br)s2)cc1 0.52%, CC(=O)NCCC(=O)Nc1cc(S(=O)(=O)N2CCCCC2)ccc1Oc1cccc(C)c1 1.88%, CN(Cc1ccccc1)C(=O)CCNC(=O)Cn1cnc2ccccc2c1=O 1.47%, CCNC(=O)CCc1nc(-c2ccc(C(C)(C)C)cc2)no1 2.39%, O=C(CN1C2CCC1CC(NC(=O)C1CC1)C2)NCc1ccccc1 (centres undefined) -0.34%, Cc1c(CN2CCCC(C(=O)c3cccc(Cl)c3)C2)c(=O)n(-c2ccccc2)n1C (centres undefined) -0.59%, CCCCn1c(N)c(N(CCC(C)C)C(=O)CC2OC(=O)c3ccccc32)c(=O)[nH]c1=O (centres undefined) -1.19%, Cc1ccccc1NC(=O)c1cc(S(=O)(=O)Nc2cccc(C(=O)O)c2)ccc1Cl 0%, CC(C)(C)c1ccc(SCCc2ccncc2)cc1 0.08%, CCOc1cc2[nH]c(=S)n(CCN3CCCCC3C)c(=O)c2cc1OCC (centres undefined) 0.59%, Cc1ccc(Sc2cc(C(=O)c3ccccc3C(=O)O)ccc2[N+](=O)[O-])cc1 2.48%, COc1ccc(N2CCN(CCNC(=O)Nc3cc(Cl)ccc3Cl)CC2)cc1 -1.01%, CC(=O)CSc1nnc(CSc2ncccn2)n1C1CCCCC1 -1.13%, CNC(=S)N/N=C/c1cn(Cc2ccc(C)cc2)c2ccccc12 -1.66%, COc1ccc(CNC(=O)COc2ccccc2C(=O)c2cnn(-c3ccccc3)c2)cc1OC 0.33%, COCc1c(C(=O)N/N=C/C2CC=CCC2)nnn1-c1nonc1N (centres undefined) -1.57%, OC(CNCC1CCCO1)Cn1c2ccc(Br)cc2c2cc(Br)ccc21 (centres undefined) -15.9%, COc1ccc(CCC(=O)OCC(=O)Nc2ccc(C)c(S(=O)(=O)N(C)C)c2)cc1 -3.89%, COc1ccc(CN2CCN(Cc3cn(C)nc3-c3ccccc3)CC2CCO)c(C)c1C (centres undefined) -3.71%, CCc1ccc(NC(=O)Cn2nnc(C(=O)NCc3ccc4c(c3)OCO4)c2N)cc1 8.72%, O=C(COC(=O)COc1ccccc1F)Nc1cccc(S(=O)(=O)N2CCCCC2)c1 -3.69%, COC(=O)C1CCN(C(=O)NC2CC(=O)N(c3ccc4c(c3)OCCO4)C2)CC1 (centres undefined) 0.42%, COc1ccc(/C=C/C(=O)OCC(=O)N2CCN(S(=O)(=O)c3ccc(C)cc3C)CC2)cc1OC 2.82%, COc1ccc([C@H]2[C@H](C(C)=O)N3N=Cc4ccccc4C3C23C(=O)OC(C)(C)OC3=O)cc1 (some centres undefined) 1.26%, COC(=O)C1CCN(C(=O)c2ccc3oc(Cc4ccc(Cl)cc4)nc3c2)CC1 0.94%, COc1cc(/C=C/C(=O)OCC(=O)NC2CC2)cc(OC)c1OC 3.83%, O=C(COC(=O)c1ccc(Cl)nc1)NCc1ccc2c(c1)OCO2 -1.93%, COc1cc(OC)cc(C(=O)NC(C(=O)N2CCC2)C(C)C)c1 (centres undefined) -1.01%, O=c1[nH]cnc(O)c1C(c1ccc(F)cc1)c1c(O)nc[nH]c1=O 0.87%, O=C(O)C1C2CC2CN1C(=O)c1ccc(Cl)cc1Cl (centres undefined) -0.76%, CCc1ccc(-c2nn(-c3ccccc3)cc2CSC(=N)N)cc1 -0.35%, COc1ccc(S(=O)(=O)N2CCN(C(=O)N(C)C)C2C)cc1 (centres undefined) -2.39%, Cc1cccc(NC(=O)C(C)SCc2ccccc2)c1 (centres undefined) 1.98%, CC1CCCN(C(=O)c2cc(-c3ccco3)nc3ccccc23)C1 (centres undefined) 1.06%, Cc1cc(NS(=O)(=O)c2ccc(NC(=O)c3cccnc3)cc2)nc(C)n1 -0.7%, O=C(NCCCN1CCOCC1)c1cnn2c(-c3ccccc3)cc(-c3ccccc3)nc12 -3.89%, O=C1CCCC2=C1C(c1ccccc1)n1c(s/c(=C/c3cccc(F)c3)c1=O)=N2 (centres undefined) 2.84%, O=C1CCCC(O)=C1N=Nc1ccc2ncsc2c1 -0.17%, CN1CCN(c2nc(Nc3ccc(O)cc3)nc3ccccc23)CC1 -0.23%, CCOc1ccc(N/C=C/C(=O)c2ccccc2)cc1 -12.3%, O=C(Nc1ccccc1)Oc1cccc2cccnc12 -3.82%, CN(C)CCCn1c(SCc2ccc(Cl)cc2)nnc1-c1ccncc1 -5.52%, CCCN1Cc2cccc(C(=O)Nc3ccc(S(=O)(=O)N4CCCCCC4)cc3)c2C1=O -5.76%, O=C1c2cccc3cccc(c23)C(=O)N1c1cccc(O)c1 3.66%, COc1cccc(CNS(=O)(=O)c2ccc3c(c2)CC(C)N3C(C)=O)c1 (centres undefined) 2.23%, O=S(=O)(Nc1ccc2cn[nH]c2c1)c1ccccc1 -1.96%

Tm shift relative to glycine control, active:
COc1cc(NC(=O)Nc2ccc(C)cc2)cc([N+](=O)[O-])c1 32.9%, Cc1ccc(-c2nnc(-c3ccc(NC(=O)c4cccs4)cc3)o2)cc1 22.2%, O=C(C1CC1)N1CCN=C1SCc1ccc(Cl)cc1 11.7%, O=C(NC(=S)Nc1cccc2c(O)cccc12)c1cccc(Br)c1 23.1%, N#Cc1c(N)n(CCOC(=O)c2ccc(Cl)cc2)c2nc3ccccc3nc12 35.9%, COc1ccc(Oc2cn[nH]c2-c2ccc(OC)cc2O)cc1 17.8%, O=C(Nc1ccc(S(=O)(=O)N2CCOCC2)cc1)c1ccc2ncsc2c1 23.1%, O=C(NCCS(=O)(=O)N1CCN(c2ccccc2F)CC1)c1ccc(Br)o1 121%, Cc1ccc(NC(=O)c2cc(-c3ccccc3O)n[nH]2)cc1C 26.2%, O=C(Nc1ccccc1)c1ccc(NC(=O)c2cccs2)cc1 27%, COc1ccc([C@H]2CC(=O)C=C(/C=C/c3ccc(Cl)cc3)C2)cc1 25.2%, C/C(=N/Nc1ccc(Cl)cc1)c1cnnc(-c2ccccc2)n1 10.3%, COc1ccccc1N(CCOc1ccccc1)S(=O)(=O)c1ccccc1 12.6%, COc1ccc(C(CNC(=O)c2cc3c(s2)CCCC3)N2CCOCC2)cc1 (centres undefined) 53.2%, Cc1ccc(NC(=O)NC(=O)CSc2nnc(-c3ccc(OC(F)F)cc3)n2N)c(C)c1 47.6%, CC(Sc1nc2cc(Cl)ccc2s1)C(=O)Nc1ccc2c(c1)OCO2 (centres undefined) 17.5%, Oc1ccc(/C=N/Nc2ccc(C(F)(F)F)cn2)cc1O 21.1%, CCCC(=O)Nc1cccc(NC(=S)NC(=O)C(C)Oc2ccc(Cl)cc2Cl)c1 (centres undefined) 16%, O=[N+]([O-])c1ccc(C=NN=Cc2ccc([N+](=O)[O-])cc2)cc1 12.6%
